# Sampled rows, rich in hits. Any-hit rate of the full collection: about 4.8%.
# DAX1 inh-1: blocks DAX1 repression of SF-1 activated StAR promoter. 1.1% of 370,000 active. HEK293T StAR-luciferase reporter, SF-1/DAX-1 repression relief. AID 652010. inhibition, % at 6.8 µM;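 active means inhibition above the mean over all tested compounds plus 3 SD, cut at about 3.6% in these data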;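 further: 0% = DAX-1 cells with DMSO and 100% = cells lacking DAX-1 with DMSO; higher inhibition means more luminescence from relief of DAX-1 repression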
# ssDAF-12 act: activators of S. stercoralis DAF-12 nuclear receptor; HEK293 ssDAF-12/GRIP1 lit1-tk-luc reporter, luminescence; % of 3 µM dafachronic acid response; activation, % at 6.8 µM; 1% of 370,000 active;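 active means activation above the mean over all tested compounds plus 3 SD, cut at about 0.9% in these data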;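 further: 0% = DMSO-only wells and 100% = 3 µM delta7-dafachronic acid wells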
# hcDAF12 agonist: activators of H. contortus DAF-12 nuclear receptor; 1.4% of 370,000 active; activation, % at 6.8 µM; AID 652067; HEK293 hcDAF-12 lit1-tk-luc reporter, luminescence; 0% DMSO, 100% Δ7-dafachronic acid;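 active means activation above the mean of all tested compounds plus 3 SD, cut at about 5.5% in these data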;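 further: 100% = response to 3 µM Δ7-dafachronic acid high control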
# hgDAF-12 ag: agonists of H. glycines DAF-12 nuclear receptor. HEK293 GAL4-hgDAF12 UAS-luciferase reporter, agonist luminescence; normalized to butyrate control. activation, % at 6.8 µM. 1.8% of 370,000 active;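 active means activation above a cutoff set at the mean of all screened compounds plus 3 SD, cut at about 10% in these data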;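 further: 0% = DMSO wells and 100% = sodium butyrate wells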
# SMARCA2 activ: SMARCA2 function activation, primary screen; MG213 cells, MMTV-luciferase reporter, dexamethasone, overnight; activation, % at 9.1 µM; 1% of 370,000 active; in the data active means activation above about 7.8%;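 further: 0% = vehicle wells and 100% = reference activator wells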
# DAX1 inh-2: inhibits human nuclear receptor DAX1; P51843; 0.99% of 340,000 active; HEK293 Gal4-DAX1 luciferase reporter, luminescence; AID 504766; inhibition, % at 6.75 µM;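 active means inhibition above the mean over all tested compounds plus 3 SD, cut at about 4.2% in these data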;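 further: 0% = DAX1-transfected cells with DMSO and 100% = empty-vector control cells with DMSO; inhibition shows as a rise in luminescence from relieved DAX1 repression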
# Target sequence (P51843 207-470 limits assumed): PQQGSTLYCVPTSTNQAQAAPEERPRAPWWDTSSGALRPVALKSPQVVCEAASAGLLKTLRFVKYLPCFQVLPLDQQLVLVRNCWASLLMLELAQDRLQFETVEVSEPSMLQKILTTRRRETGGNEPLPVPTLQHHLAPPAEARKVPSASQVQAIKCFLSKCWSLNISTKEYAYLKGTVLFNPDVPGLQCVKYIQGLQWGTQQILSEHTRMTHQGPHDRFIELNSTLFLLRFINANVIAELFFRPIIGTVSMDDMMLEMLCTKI
# * hit, by the source's call; / = no result given; ! = not confirmed by another sample.
SMILES,DAX1 inh-1,ssDAF-12 act,hcDAF12 agonist,hgDAF-12 ag,SMARCA2 activ,DAX1 inh-2
OC[C@H]1O[C@@H](c2nc(-c3cccc4ccccc34)no2)[C@H](O)[C@@H]1O,1,0,1,13*,2,/
Cc1ccsc1/C=N/n1c(-c2ccccn2)n[nH]c1=S,0,-1,5.7*,0,-2,-1
COc1ccc(-c2csc(Nc3ccccc3)[n+]2Cc2ccccc2)cc1,0,0.9*,0,6,0,1
Cc1ccccc1/C=C/C1=NCCN1,-1,1.2*,0,-4,0,-1
O=C(CC1Oc2ccccc2NC1=O)NCc1ccc(Cl)cc1 (stereo not drawn),0,-1,3,1,0,4.4*
Cc1ccccc1N1CCN(C2=Nc3ccccc3Sc3ccccc32)CC1,-1,-2,-3,-7,-5,/
COc1cc(CN(C(=O)c2cc3ccccc3oc2=O)C2CCS(=O)(=O)C2)cc(OC)c1OC (stereo not drawn),0,-1,-1,5,2,1
O=C(O)CN1C(=O)/C(=C/c2ccccc2Cl)Oc2ccccc21,0,0,3,1,-2,0
COc1cc(NC(=O)c2ccc(N)nc2)cc(C(=O)Nc2cccc(C(F)(F)F)c2)c1,-1,-1,0,1,7.9*!,1
CCOc1ccc(Cn2ccnc2)cc1[N+](=O)[O-],0,-1,-2,1,13*,0
CCc1cccc(NC2c3ccccc3C(=O)N2c2ccc(C)cn2)c1 (stereo not drawn),3,0,4,12*,2,2
Cc1cc(C(=O)Nc2ccc3c(c2)OCCO3)co1,4.1*,1,6.1*,9,5,1
CCOC(=O)[C@@]12CCCC3=C1N(CCC3)C(=O)[C@H]2CC(=O)N1CCN(C(=O)c2ccco2)CC1,0,-2,-1,-1,1,/
COC(=O)C1CN(CCO)CCS(=O)(=O)N1Cc1cn(Cc2cccc(Cl)c2)nn1 (stereo not drawn),-1,0,-2,-1,-2,/
COc1ccccc1NC(=O)CC(=O)c1ccccc1,0,-1,-2,0,-1,2
O=C(Nc1ccc(F)cc1)c1cc2ccccc2o1,1,1.6*,6.5*,10,3,4.3*
CCN1CCN(C(=O)CN2C(=O)c3ccccc3S2(=O)=O)CC1,3.8*,-1,1,3,3,3
OCCCN1CCC2(CCC(c3ccccc3)CC2)C1 (stereo not drawn),0,-2,2,2,-2,/
COc1ccc(-c2cc(C(=O)NN=Cc3ccccc3[N+](=O)[O-])[nH]n2)cc1,-1,-1,-2,4,-2,/
COc1ccc(-c2nc3c4ccccc4ccn3c2Cc2ccsc2)cc1OC,0,1,6.4*,10,4,/
CN1CCN(C(=O)CSc2ccc(Cl)cc2)CC1,1,-1,2,9,-2,4.6*
CN(C)N=Nc1ccc(-c2cn(Cc3ccccc3)cn2)cc1,1,1.0*,2,10,6,2
CC1(C)Cc2nc3[nH]c(=S)[nH]c(=O)c3cc2CO1,1,-1,0,1,1,4.8*
CCn1c2ccccc2c2cc(NC(=O)COC(=O)c3cc(Cl)cc(Cl)c3)ccc21,-1,-2,-2,3,-4,/
OC[C@H]1O[C@@H](c2nc(-c3ccccc3Br)no2)[C@H](O)[C@@H]1O,0,0,0,1,-7,/
SMILES,DAX1 inh-1,ssDAF-12 act,hcDAF12 agonist,hgDAF-12 ag,SMARCA2 activ,DAX1 inh-2
COc1ccc(C2c3[nH]c4ccccc4c3CCN2C(=O)Cc2nonc2C)c(F)c1 (stereo not drawn),1,0,5.7*,9,6,0
Nc1nc2n(n1)C(=O)CC(c1ccccc1)N2 (stereo not drawn),3.7*,-2,-1,-6,-1,0
O=C(COC(=O)C1CC1)Nc1ccc2c(c1)OCO2,0,-2,1,-1,-1,0
CCCc1nc2c3ccccc3ccn2c1Cc1cccc(F)c1,2,1.1*,5,10,-2,/
Cc1cc(NC(=O)c2cccs2)ncc1NC(=O)C(C)(C)C,3,1.1*,3,10,1,2
Fc1ccccc1Nc1nc2ccccc2n2nnnc12,0,1.1*,1,5,6,1
COc1ccccc1CN1CN(S(=O)(=O)c2ccccc2)c2nc3ccccc3nc21,1,-1,6.1*,4,0,-1
N[C@H](C(=O)Nc1ccc(Cl)cc1C(=O)c1ccc[nH]1)c1ccccc1,/,-1,0,1,/,/
CCN=C1NC(c2ccc(C(F)(F)F)cc2)C(C(=O)OC)=C(C)N1Cc1cccc(C(F)(F)F)c1 (stereo not drawn),3,-2,0,-2,-1,/
CC(C)OCCCNc1ncnc2c1cnn2-c1ccccc1,3,0,5,12*,6,-1
CC(C)NC1CCC(Nc2ccnc3cc(Cl)ccc23)CC1 (stereo not drawn),0,-1,-2,-1,3,-1
CC(C)c1ccc(C2OCC(C)([N+](=O)[O-])CO2)cc1 (stereo not drawn),3.9*,-1,1,-1,2,0
COC(=O)c1cccc(NC(=O)CCc2ccccc2)c1,0,1,1,3,3,0
Cc1c(Cl)cccc1S(=O)(=O)Nc1ccnn1C,0,-1,-1,2,-1,4.3*
COC(=O)[C@]12C[C@H](CC(=O)NCCCN3CCCC3=O)C(=O)N(Cc3ccccc3)C1=C[C@H](COCc1ccccc1)O[C@@H]2C,-1,-1,-3,2,0,/
COc1ccc2cc(C(=O)NCc3ccco3)c(=O)oc2c1,2,0,2,10*,3,2
CCOC(=O)CC[C@H]1CC[C@]2(CCCN(S(=O)(=O)c3ccccc3)C2)O1,0,-1,-2,-3,0,/
O=C(NCC(c1ccco1)N1CCCCC1)c1cc2c(s1)CCCC2 (stereo not drawn),4.2*,0,-1,1,-3,-1
Cc1nc(C(F)(F)F)ccc1C(=O)Nc1ccc(C(F)(F)F)cn1,0,-1,1,0,0,-1
Nc1nc2c(ncn2[C@@H]2O[C@H](C(=O)N[C@H](Cc3ccccc3)C(=O)NCc3ccc4c(c3)OCO4)[C@@H](O)[C@H]2O)c(=O)[nH]1,1,0,-1,-5,-6,/

# High-throughput results (PubChem)
